Results from a collection of fitness landscapes (doi:10.1016/j.celrep.2020.107928).
Over roughly 81,000 sequences, “one-hybrid fitness for binding NBS DNA” has its median near -0.1; the highest 2% begin near 0.36. This excerpt belongs to a sample that is enriched for the highest values.

B1: Caulobacter ParB omega fusion; a variant is named by its letters at X, in order, B8GW30 (parent)
chain: MESVVVGEPGMSEGRRGLGRGLSALLGEVDAAPAQAPGEQLGGSREAPIEILQRNPDQPRRTFREEDLEDLSNSIREKGVLQPILVRPSPDTAGEYQIVAGERAWRAAQRAGLKTVPIMVRELDDLAVLEIGIIENVQRADLNVLEEALSYKVLMEKFERTQENIAQTIGKSXSHVANXMRLLXLPDEVQSYLVSGELTAXHARAIAAAADPVALAKQIIEGGLSVRETEALARKAPNLSAGKSKGGRPPRVKDTDTQALESDLSSVLGLDVSIDHRGSTGTLTITYATLEQLDDLCNRLTRGI

Variants of: B1
Assay: one-hybrid fitness for binding NBS DNA (the Noc-binding site; scaled: cognate 1, non-cognate 0); higher = stronger binding
Details: with NBS DNA site
How it was run: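 Values were rescaled so that cognate is 1 and non-cognate is 0. Each is a fitness, the log change in a variant's read ratio to wild type from Illumina reads of plasmids before and after selection, with three replicate libraries pooled and variants under 10 reads dropped. Selection of the Caulobacter ParB libraries, four specificity codons randomised, used E. coli USO with a HIS3 reporter, site 19 bp from the promoter, on M9-minus-histidine with 0.1 mM IPTG and 5 mM 3-AT for 48 hours at 37°C.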

Variant	one-hybrid fitness for binding NBS DNA
PRGP	≤ 0.2
QPNR	0.236
QANR	0.583
QCNR	0.751
QADR	0.314
QLND	≤ 0.2
QFNR	0.268
QANN	≤ 0.2
QLDR	0.295
QLNR	0.551
NTLI	≤ 0.2
VIMF	≤ 0.2
LAGN	≤ 0.2
EMRR	0.21
ADQR	≤ 0.2
FNIT	≤ 0.2
RPMM	≤ 0.2
GCIC	≤ 0.2
QTNK	0.304
QTYR	0.691
NTRR	0.235
DTRR	0.303
QTDP	≤ 0.2
QTRR	1.15

Variant	one-hybrid fitness for binding NBS DNA
QTNG	0.286
QTNR	0.936
QTDR	0.483
PSTM	≤ 0.2
IDSK	≤ 0.2
HNGW	≤ 0.2
VPAW	≤ 0.2
YCQT	≤ 0.2
TPGL	≤ 0.2
LPPV	≤ 0.2
HSKL	≤ 0.2
CRKT	0.365
IRDT	≤ 0.2
IRKT	0.471
CCKT	≤ 0.2
CRVT	≤ 0.2
IRKD	≤ 0.2
ISNT	≤ 0.2
ICKS	≤ 0.2
ISKT	≤ 0.2
IRNT	0.451
IRKS	0.37
IRVT	≤ 0.2
NWRM	≤ 0.2

Variant	one-hybrid fitness for binding NBS DNA
VPHA	≤ 0.2
QWQG	≤ 0.2
FVWR	≤ 0.2
DGRN	≤ 0.2
NANS	≤ 0.2
VHVA	≤ 0.2
KSLV	≤ 0.2
HSRL	≤ 0.2
IRDR	≤ 0.2
IRKR	0.67
ICNR	≤ 0.2
ICRR	0.291
IRYR	0.226
IRYT	≤ 0.2
ICRT	≤ 0.2
IRRR	0.601
ISKR	0.243
IRNR	0.422
IRRT	0.423
ICKR	0.273
HAYM	≤ 0.2
CMSN	≤ 0.2
ARHS	≤ 0.2
TQNT	≤ 0.2

Variant	one-hybrid fitness for binding NBS DNA
TSWF	≤ 0.2
VQPL	≤ 0.2
RWGG	≤ 0.2
MFWL	≤ 0.2
RIRE	≤ 0.2
TLNG	≤ 0.2
DAAP	≤ 0.2
GRNT	≤ 0.2
VFAC	≤ 0.2
QHYA	0.291
QHRA	0.533
QHDA	≤ 0.2
QMDA	≤ 0.2
QMYA	0.267
QCRA	0.658
QARA	0.519
QMRA	0.569
QAYA	0.249
QADA	≤ 0.2
QCYA	0.328
QPRA	≤ 0.2
